Data on 40 compounds can be found in PubChem BioAssay.

SMILES strings stand for the structures. Calls of active or inactive are those of the source.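 The calls were made as follows, unless noted: active = mean inhibition above 46.68%, the untreated control wells mean plus 3 SD; inactive = the rest.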

Sequence of Nuclear receptor coactivator 1 (Homo sapiens) (Q15788 whole entry, looked up, the tested form may be a part): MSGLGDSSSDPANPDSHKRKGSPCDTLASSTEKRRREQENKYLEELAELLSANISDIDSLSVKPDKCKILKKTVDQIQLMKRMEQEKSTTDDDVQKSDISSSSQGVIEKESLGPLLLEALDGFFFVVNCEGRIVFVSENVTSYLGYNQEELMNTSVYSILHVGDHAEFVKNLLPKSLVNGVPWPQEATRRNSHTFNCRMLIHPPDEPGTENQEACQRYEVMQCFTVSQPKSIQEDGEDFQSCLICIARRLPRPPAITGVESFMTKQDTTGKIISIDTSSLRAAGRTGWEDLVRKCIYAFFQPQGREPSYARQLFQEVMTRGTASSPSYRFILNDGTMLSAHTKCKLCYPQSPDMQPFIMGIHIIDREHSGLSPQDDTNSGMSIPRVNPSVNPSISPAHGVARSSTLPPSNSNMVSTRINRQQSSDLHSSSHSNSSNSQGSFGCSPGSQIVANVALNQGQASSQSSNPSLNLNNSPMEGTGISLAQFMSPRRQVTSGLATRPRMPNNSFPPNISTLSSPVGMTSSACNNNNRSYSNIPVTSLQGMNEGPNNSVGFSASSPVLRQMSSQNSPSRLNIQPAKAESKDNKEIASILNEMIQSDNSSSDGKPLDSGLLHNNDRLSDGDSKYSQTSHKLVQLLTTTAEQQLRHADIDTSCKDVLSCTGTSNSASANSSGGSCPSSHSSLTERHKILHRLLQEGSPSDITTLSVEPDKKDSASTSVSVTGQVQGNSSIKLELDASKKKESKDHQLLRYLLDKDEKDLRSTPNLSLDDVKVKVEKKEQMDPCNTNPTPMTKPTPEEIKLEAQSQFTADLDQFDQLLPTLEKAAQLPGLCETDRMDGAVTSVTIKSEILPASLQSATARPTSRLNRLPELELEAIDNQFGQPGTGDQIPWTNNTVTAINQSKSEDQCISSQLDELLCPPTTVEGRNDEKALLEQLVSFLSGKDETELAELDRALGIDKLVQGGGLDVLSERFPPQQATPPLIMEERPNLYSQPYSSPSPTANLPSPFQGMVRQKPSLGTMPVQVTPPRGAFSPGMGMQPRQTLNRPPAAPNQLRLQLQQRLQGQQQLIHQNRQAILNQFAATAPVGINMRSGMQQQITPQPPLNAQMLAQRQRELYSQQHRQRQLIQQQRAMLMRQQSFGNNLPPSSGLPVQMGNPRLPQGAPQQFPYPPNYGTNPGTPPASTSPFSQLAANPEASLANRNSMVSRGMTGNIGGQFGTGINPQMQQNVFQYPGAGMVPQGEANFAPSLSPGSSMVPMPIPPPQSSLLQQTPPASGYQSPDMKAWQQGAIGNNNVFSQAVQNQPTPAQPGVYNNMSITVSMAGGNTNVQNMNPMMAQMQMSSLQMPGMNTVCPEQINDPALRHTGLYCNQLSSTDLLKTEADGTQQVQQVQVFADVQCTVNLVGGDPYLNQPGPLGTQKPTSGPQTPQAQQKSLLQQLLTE

The first test concerns the target Nuclear receptor coactivator 1 (Homo sapiens) (UniProt Q15788). Nature of the test: SRC1 coactivator transcriptional activity inhibitors, confirmation, cell-based, luminescence, quadruplicate (AID 588820).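 Also: 0% = DMSO wells and 100% = gossypol 36 µM treated wells.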 Particulars: HEK293 GAL4-SRC1 luciferase reporter, at 3.6 µM, stronger effect = higher value. A general note: A reporter such as luciferase makes a cellular process visible.
One may read the inhibition as the relative decrease from the control value, in per cent. With `CCOC(=O)C(=O)NNc1ccc(F)cc1`, the inhibition was -25.9% (inactive).

For the compound `Cc1nc2ccccn2c1-c1ccnc(=S)[nH]1`, the inhibition is 31.1% (inactive).

With `Cc1ccc(O)c(Nc2ncnc3ccc([N+](=O)[O-])cc23)c1`, the inhibition was 17.6% (inactive).

On to `COc1ccc(CCN(C)C(=O)CSc2nnc(C3CC3)n2N)cc1OC`, for which the inhibition is 6.18% (inactive).

`O=c1[nH]cnc2sc3c(c12)CCCC3`: the inhibition is 10.8% (inactive).

Take `Cc1cc(C)c2nc(NNC(=O)c3ccc(S(=O)(=O)N4CCc5ccccc5C4)cc3)sc2c1`: the inhibition was 32.2% (inactive).

Regarding `c1ccc(-c2cn(-c3ccccc3)c3ncnc(N4CCCCC4)c23)cc1`, the inhibition was 1.38% (inactive).

As for `CCOC(=O)c1c(-c2ccccc2)csc1NC(=O)c1nn(CC)cc1Br`, the inhibition is -4.38% (inactive).

For `CC(C)N(C)c1ncnc2c1ncn2[C@H]1CN(Cc2ccncc2)C[C@@H](CO)O1`, the inhibition is -19.9% (inactive).

Consider `COc1ccc(-c2csc3ncnc(N4CCN(CCO)CC4)c23)cc1`, for which the inhibition is 0.84% (inactive).

For the compound `CCN(CC)S(=O)(=O)c1ccc(N2CCOCC2)c(NC(=O)c2cc(-c3ccccn3)nc3ccccc23)c1`, the inhibition was -32% (inactive).

Consider `CC(O)(c1ccccc1)c1nc(-c2cccc(C#N)c2)cs1` (stereo not given), for which the inhibition is -22.4% (inactive).

As for `Cc1cc(C)cc(C(=O)Nc2cccc(NC(=O)c3ccco3)c2)c1`, the inhibition was -11.1% (inactive).

In the case of `O=C(CSc1nc2[nH]ncc2c(=O)[nH]1)N1CCCCC1`, the inhibition was -8.66% (inactive).

`O=C(Nc1nc(-c2ccc(F)c(F)c2)cs1)c1cnccn1`: the inhibition is 7.57% (inactive).

For `COc1ccc(CN(CC(=O)NCc2ccccc2)C(=O)CCC(=O)Nc2cc(C)ccn2)cc1`, the inhibition was -7.07% (inactive).

For the compound `CC(C)(C)c1ccc(-n2ncc3c2CCCC3NC(=O)CN2CCOC2=O)cc1` (stereo not given), the inhibition is -6.1% (inactive).

Take `COC(=O)c1cccc(NC(=O)c2ccc[n+]([O-])c2)c1`: the inhibition is -21.8% (inactive).

For the compound `COc1ccc(OC)c(S(=O)(=O)NCC(c2ccc3c(c2)OCO3)N2CCOCC2)c1` (stereo not given), the inhibition is -16.7% (inactive).

On to `Cc1cc[n+](CC(=O)Nc2cccc(C)c2)cc1`, for which the inhibition was -8.15% (inactive).

As to `Cc1cn(Cc2ccccc2Cn2cc(C)c(=O)[nH]c2=O)c(=O)[nH]c1=O`, the inhibition is -23.2% (inactive).

As to `COc1ccc2cc3cc(C(=O)NCCc4ccc(OC)c(OC)c4)oc3nc2c1`, the inhibition is -32.9% (inactive).

Consider `Cc1ccc(S(=O)(=O)N2[C@@H](c3cccc(Cl)c3)C(C(=O)OC(C)(C)C)=CC[C@H]2c2ccc(C(C)C)cc2)cc1`, for which the inhibition is 0.74% (inactive).

Consider `COc1ccc(OC)c(C2=NS(=O)(=O)N(C)C(C(=O)Nc3ccc(F)cc3F)=C2)c1`, for which the inhibition is -0.3% (inactive).

On to `CC1=C(C(=O)OC2CCCCC2)C(c2ccc(C)o2)C2=C(CC(C)(C)CC2=O)N1` (stereo not given), for which the inhibition was -5.08% (inactive).

Take `CCC(C(=O)OCC(=O)Nc1cc(Cl)cc(Cl)c1)c1ccccc1` (stereo not given): the inhibition is -0.98% (inactive).

For the compound `CCCCCCn1nc(C(=O)OCC(=O)c2c(N)n(C)c(=O)n(C)c2=O)c2ccccc2c1=O`, the inhibition is -6.84% (inactive).

Take `c1ccc(-n2cnc3cc(NCc4cccs4)ccc32)cc1`: the inhibition is -69.4% (inactive).

Turning to `CC(CC(=O)Nc1ccc(Cl)c(S(=O)(=O)N2CCOCC2)c1)c1ccccc1` (stereo not given), the inhibition was 1.13% (inactive).

As to `COc1ccc(/C=N/Nc2nc3ccccc3[nH]2)c(OC)c1OC`, the inhibition is -27.8% (inactive).

With `CCC(CC)C(=O)N(C)c1c(C)nc2c(OCc3ccc(OC(F)F)cc3)cccn12`, the inhibition was -18.2% (inactive).

`COc1ccccc1OCCn1c(C)c(C=O)c2ccccc21`: the inhibition is 10.8% (inactive).

Consider `Cc1ccc(N2CC(C(=O)N3CCC(C(=O)NCCCOC(C)C)CC3)CC2=O)cc1` (stereo not given), for which the inhibition was -30.7% (inactive).

As for `CC(C(=O)Nc1ccon1)N1C(=O)c2ccccc2S1(=O)=O` (stereo not given), the inhibition is -3.82% (inactive).

As for `Cc1nn(-c2ccccc2)c(N2CCCC2)c1/C=N/NC(=S)Nc1ccc(F)cc1`, the inhibition is 3.12% (inactive).

Turning to `O=C(Nc1ccccc1N1CCOCC1)c1cc(-c2ccncc2)nc2ccccc12`, the inhibition is -29.7% (inactive).

As for `O=C1Nc2cc(C(=O)NCC3CCCO3)ccc2S/C1=C/c1ccccc1F` (stereo not given), the inhibition was -7.31% (inactive).

`COc1cc2cc[n+](Cc3ccc([N+](=O)[O-])cc3)cc2cc1OC`: the inhibition was -2.4% (inactive).

Turning to `COc1cc(-c2cnc3c(NC(C)=O)cc(-c4ccc(N5CCN(C)CC5)cc4)cn23)cc(OC)c1OC`, the inhibition is -17.8% (inactive).

As to `COc1ccc(CNc2nc(C)cc(C)c2C#N)cc1`, the inhibition is -9.61% (inactive).

System in another test: not listed separately
Put plainly: VP16 transactivation inhibitors, counter-screen for SRC1 inhibitor project, cell-based, luminescence, high throughput (AID 588824; in the data active = inhibition above about 25%). Particulars: cell-based VP16 transactivation luciferase luminescence; at 3.6 µM; stronger effect = higher value.
As to `CCOC(=O)C(=O)NNc1ccc(F)cc1`, the inhibition was -4.08% (inactive).

For the compound `Cc1nc2ccccn2c1-c1ccnc(=S)[nH]1`, the inhibition was 11.1% (inactive).

For the compound `Cc1ccc(O)c(Nc2ncnc3ccc([N+](=O)[O-])cc23)c1`, the inhibition is 23.6% (inactive).

For `COc1ccc(CCN(C)C(=O)CSc2nnc(C3CC3)n2N)cc1OC`, the inhibition is 12.5% (inactive).

As to `O=c1[nH]cnc2sc3c(c12)CCCC3`, the inhibition is 11.2% (inactive).

As for `Cc1cc(C)c2nc(NNC(=O)c3ccc(S(=O)(=O)N4CCc5ccccc5C4)cc3)sc2c1`, the inhibition is 30% (active).

Take `c1ccc(-c2cn(-c3ccccc3)c3ncnc(N4CCCCC4)c23)cc1`: the inhibition was 9.49% (inactive).

On to `CCOC(=O)c1c(-c2ccccc2)csc1NC(=O)c1nn(CC)cc1Br`, for which the inhibition was -7.57% (inactive).

As for `CC(C)N(C)c1ncnc2c1ncn2[C@H]1CN(Cc2ccncc2)C[C@@H](CO)O1`, the inhibition was -7.41% (inactive).

In the case of `COc1ccc(-c2csc3ncnc(N4CCN(CCO)CC4)c23)cc1`, the inhibition was 9.88% (inactive).

Take `CCN(CC)S(=O)(=O)c1ccc(N2CCOCC2)c(NC(=O)c2cc(-c3ccccn3)nc3ccccc23)c1`: the inhibition is -1.24% (inactive).

Turning to `CC(O)(c1ccccc1)c1nc(-c2cccc(C#N)c2)cs1` (stereo not given), the inhibition was -4.39% (inactive).

`Cc1cc(C)cc(C(=O)Nc2cccc(NC(=O)c3ccco3)c2)c1`: the inhibition is 9.42% (inactive).

On to `O=C(CSc1nc2[nH]ncc2c(=O)[nH]1)N1CCCCC1`, for which the inhibition is -6.86% (inactive).

Consider `O=C(Nc1nc(-c2ccc(F)c(F)c2)cs1)c1cnccn1`, for which the inhibition is -11.4% (inactive).

For the compound `COc1ccc(CN(CC(=O)NCc2ccccc2)C(=O)CCC(=O)Nc2cc(C)ccn2)cc1`, the inhibition is 0.36% (inactive).

`CC(C)(C)c1ccc(-n2ncc3c2CCCC3NC(=O)CN2CCOC2=O)cc1` (stereo not given): the inhibition is 7.65% (inactive).

Take `COC(=O)c1cccc(NC(=O)c2ccc[n+]([O-])c2)c1`: the inhibition was 4.7% (inactive).

`COc1ccc(OC)c(S(=O)(=O)NCC(c2ccc3c(c2)OCO3)N2CCOCC2)c1` (stereo not given): the inhibition is -6.55% (inactive).

As for `Cc1cc[n+](CC(=O)Nc2cccc(C)c2)cc1`, the inhibition is 1.99% (inactive).

`Cc1cn(Cc2ccccc2Cn2cc(C)c(=O)[nH]c2=O)c(=O)[nH]c1=O`: the inhibition was -5.61% (inactive).

For the compound `COc1ccc2cc3cc(C(=O)NCCc4ccc(OC)c(OC)c4)oc3nc2c1`, the inhibition is 42.2% (active).

With `Cc1ccc(S(=O)(=O)N2[C@@H](c3cccc(Cl)c3)C(C(=O)OC(C)(C)C)=CC[C@H]2c2ccc(C(C)C)cc2)cc1`, the inhibition was 11.2% (inactive).

Take `COc1ccc(OC)c(C2=NS(=O)(=O)N(C)C(C(=O)Nc3ccc(F)cc3F)=C2)c1`: the inhibition is 4.07% (inactive).

On to `CC1=C(C(=O)OC2CCCCC2)C(c2ccc(C)o2)C2=C(CC(C)(C)CC2=O)N1` (stereo not given), for which the inhibition is 4.47% (inactive).

Regarding `CCC(C(=O)OCC(=O)Nc1cc(Cl)cc(Cl)c1)c1ccccc1` (stereo not given), the inhibition is -3.53% (inactive).

Turning to `CCCCCCn1nc(C(=O)OCC(=O)c2c(N)n(C)c(=O)n(C)c2=O)c2ccccc2c1=O`, the inhibition is -3.36% (inactive).

Consider `c1ccc(-n2cnc3cc(NCc4cccs4)ccc32)cc1`, for which the inhibition is -44.1% (inactive).

For the compound `CC(CC(=O)Nc1ccc(Cl)c(S(=O)(=O)N2CCOCC2)c1)c1ccccc1` (stereo not given), the inhibition is 38.6% (active).

Consider `COc1ccc(/C=N/Nc2nc3ccccc3[nH]2)c(OC)c1OC`, for which the inhibition was -23% (inactive).

Take `CCC(CC)C(=O)N(C)c1c(C)nc2c(OCc3ccc(OC(F)F)cc3)cccn12`: the inhibition was 5.06% (inactive).

Take `COc1ccccc1OCCn1c(C)c(C=O)c2ccccc21`: the inhibition is 8.95% (inactive).

Take `Cc1ccc(N2CC(C(=O)N3CCC(C(=O)NCCCOC(C)C)CC3)CC2=O)cc1` (stereo not given): the inhibition was -8.26% (inactive).

On to `CC(C(=O)Nc1ccon1)N1C(=O)c2ccccc2S1(=O)=O` (stereo not given), for which the inhibition was 11.8% (inactive).

Regarding `Cc1nn(-c2ccccc2)c(N2CCCC2)c1/C=N/NC(=S)Nc1ccc(F)cc1`, the inhibition is 0.35% (inactive).

For the compound `O=C(Nc1ccccc1N1CCOCC1)c1cc(-c2ccncc2)nc2ccccc12`, the inhibition is 2.98% (inactive).

Turning to `O=C1Nc2cc(C(=O)NCC3CCCO3)ccc2S/C1=C/c1ccccc1F` (stereo not given), the inhibition is -5.02% (inactive).

With `COc1cc2cc[n+](Cc3ccc([N+](=O)[O-])cc3)cc2cc1OC`, the inhibition was -3.17% (inactive).

For the compound `COc1cc(-c2cnc3c(NC(C)=O)cc(-c4ccc(N5CCN(C)CC5)cc4)cn23)cc(OC)c1OC`, the inhibition is -18.2% (inactive).

For `COc1ccc(CNc2nc(C)cc(C)c2C#N)cc1`, the inhibition was -3.68% (inactive).
